# Experimental data reported in ChEMBL document CHEMBL4888484, “Replenishing the malaria drug discovery pipeline: Screening and hit evaluation of the MMV Hit Generation Library 1 (HGL1) against asexual blood stage Plasmodium falciparum ,using a nano luciferase reporter read-out” (2022).
# About 410 (8.5%) of roughly 4,800 compounds showed an effect of 50% or more. The sample holds strong results, similar compounds and a random draw of the others, so the mix is not that of the screen.
# Test system: Plasmodium falciparum
# Assay: Confirmatory screen in NF54 pLDH assay, in single point, at 2uM, 72h
# Assay type: functional, Erythrocyte
# Details: timepoint 72 hour
row,SMILES,% Inhibition [%]
1,O=C(N[C@@H](N1CCCC1)C(Cl)(Cl)Cl)c1ccc(Cl)cc1,-13
2,O=C(NCC1CCCCC1)c1cn[nH]c1-c1ccccc1,6
3,COCc1cnc(NC(=O)NC2(c3ncccn3)CCOCC2)s1,10
4,COc1cc(CNCCN2CCOCC2)ccc1OCc1cccc(C)c1,7
5,Oc1ccccc1CNc1cccc2cccnc12,97
6,N#Cc1c(N2CCCCC2)ncc2c(=O)c3ccccc3[nH]c12,8
7,CN1CC[C@H](CN(C)Cc2ccc3cc(O)ccc3c2)C1,36
8,COc1ccc(-c2cc3nn(CC(=O)NCCC(C)C)c(=O)n3c(C)n2)cc1,1
9,O=C(N[C@H]1CCOC1=O)OCc1ccccc1,-4
10,CCCNC(=O)Cn1nc2cc(-c3ccc(OC)cc3)nc(C)n2c1=O,-8
11,Clc1cccc(N2CCN(Cc3nc(-c4ccco4)no3)CC2)c1,-1
12,CCOC(=O)COc1cc(N)c(F)cc1Cl,-9
13,CC[C@H](O)CCNC(=O)Nc1ncc(CC(C)C)s1,2
14,CCN1CCN(c2nc3ncn(CC(=O)NCCCc4ccccc4)c(=O)c3s2)CC1,-2
15,CC[C@H](O)CN1CCC(Nc2ncnc3cc(Cl)ccc23)CC1,75
16,c1cc(-c2nc3cc4ccccc4cc3[nH]2)nc(-c2nc3cc4ccccc4cc3[nH]2)c1,97
17,c1ccc(CC2CCN(c3[nH]cnc4ncnc3-4)CC2)cc1,11
18,CC(=O)N(CCN1CCOCC1)[C@H]1CCN(S(=O)(=O)c2cccc(Cl)c2)C1,9
19,COc1ccccc1-n1c(=O)n(C2CCCC2)c(=O)c2c1ncn2Cc1ccccc1Cl,34
20,O=C(CCNC(=O)C1CC1c1c(F)cccc1Cl)NC1CCS(=O)(=O)C1 (stereo unspecified),-19
21,Nc1nc(-c2ccccc2)c2cc3c(nn12)C[C@H](c1ccc(F)cc1)CC3=O,-6
22,O=C(Nc1ccc(Cl)c(Cl)c1)Nc1ccc(Cl)cc1NC(=O)Nc1ccc(Cl)c(Cl)c1,65

row,SMILES,% Inhibition [%]
1,C=Cn1cc[n+](CC(=O)c2ccc(-c3ccccc3)cc2)c1,51
2,O=C(CN1CCOCC1)N1CCN(CCCOc2ccccc2)CC1,9
3,Fc1cc(Cl)cnc1N1CCC2(CCOCC2)C1,12
4,CC(=O)N(C)CC(=O)Nc1ccccc1NCC1CCCCC1,12
5,COc1cc(C)c2[nH]c3c(c(=O)c2c1)CN(CC(=O)Nc1ccc(C)c(F)c1)CC3,8
6,CCn1cc(S(=O)(=O)N(C)Cc2nn(CC)cc2Cl)cn1,8
7,Cc1cccc(C)c1OCC(C)NC(=O)N1CCCC(CS(C)(=O)=O)C1 (stereo unspecified),-20
8,COc1cc2c(cc1Cl)-n1cccc1C1(CCNCC1)N2,-15
9,CCC(=O)N1CCN(c2cc(Nc3ccc(C)cc3)nc(C)n2)CC1,-1
10,NS(=O)(=O)c1ccc(CCNc2nc(-c3ccccc3)nc3ccccc23)cc1,5
11,Cc1ccc(C)c(N2CCN(c3ncc4c(=O)n(-c5ccc6c(c5)OCO6)c(=O)[nH]c4n3)CC2)c1,3
12,CC1CCC(c2noc([C@H]3CCO[C@@H]3c3cncc(Br)c3)n2)CC1 (stereo partly specified),59
13,O=S1(=O)CCC(NCCC2CCCO2)c2cc(F)c(F)cc21 (stereo unspecified),-1
14,O=C(NCCC1=CCOCC1)c1cnc2ccccn12,-2
15,CC(O)CC(C)(C)CNC1CCCc2occc21 (stereo unspecified),-9
16,CCc1nnc(NC(=O)NCc2c[nH]nn2)s1,-6
17,COc1ccc(S(=O)(=O)N2CCC(c3cc(N)on3)CC2)cc1Cl,40
18,Cc1cc(C(=O)Nc2nc(-c3ccc4c(c3)CCC4)n[nH]2)no1,7
19,c1coc(CNc2nc(Nc3cccc4ccccc34)nc3ccccc23)c1,50
20,COC(=O)[C@@H]1[C@@H](NC(=O)C2CCCC2)CCN1C(C)=O,1
21,CCc1ccc([C@H]2NCCc3[nH]cnc32)nc1,24
22,O=C(Nc1ccc2c(c1)cc(C(=O)Nc1ccc(C(F)(F)F)cc1)n2Cc1cccc(F)c1)c1ccccc1Cl,-25

row,SMILES,% Inhibition [%]
1,Cc1ccc(C)c(-n2cnc(=O)n2[C@H]2CCN(C3CC3)C2=O)c1,51
2,CCc1ccc2ncc(C(=O)c3ccc(Cl)cc3)c(O)c2c1,1
3,O=C(Nc1ccc2c(c1)OCO2)c1c(-c2ccc(Cl)cc2)nc2n1CCS2(=O)=O,6
4,COc1ccc(CCNC(=O)c2cc3c(=O)[nH]c(C)cn3n2)cc1OC,8
5,COc1ccc(Cl)cc1NC(=O)Cc1c(C)nc2nc(-c3ccccc3C)nn2c1C,6
6,O=C1CCc2cc(N[C@@H](C(=O)N3CCCC3)c3ccccc3)ccc2N1,5
7,Cc1oc(-c2ccn[nH]2)cc1S(=O)(=O)Nc1cccc(Cl)c1,4
8,Cc1cc(C)n(S(=O)(=O)c2cccc3cccnc23)n1,-10
9,Cc1cccc(CNC(=O)NC2CCOC2c2ccc(Cl)cc2)n1 (stereo unspecified),-15
10,COCc1cc2nn(CC(=O)Nc3ccc(F)cc3)c(=O)n2c(-c2ccccc2)n1,-27
11,O=C(c1ccc2ccccc2c1)N1CCC[C@H]1c1nc2ccccc2s1,11
12,CC(C)c1nc(C(=O)Nc2ccccc2CN2CCNC2=O)cs1,5
13,CC(C)(C)N(CC(N)=O)CC(=O)NC(=O)NC1CCCCC1,8
14,C[C@@H]1CN(CCN(C)C(=O)Nc2nc(C3CC3)cs2)C[C@H](C)O1,9
15,CN1CCN(C2(CNc3ccnc4ccccc34)CCCC2)CC1,98
16,CN1CCC(N2CCC(CN(Cc3ccncc3)Cc3c(F)cccc3Cl)CC2)CC1,99
17,Cc1c(F)cccc1NC(=O)N1CCN(C2=CC3=N[C@@H](C)CN3C=N2)CC1,54
18,COc1cc(N2CCn3c(nc4cc(Cl)ccc43)C2)ccc1NC(=O)C1CCCCC1,-13
19,Cc1cc(CS(=O)(=O)[C@@H](C)C(=O)NCC(C)C)on1,12
20,Cc1ccc(CC[C@H]2Nc3ccccc3C(c3ccccc3)(c3ccccc3)O2)o1,66
21,CCN1CCN(CC(=O)N2N=C(c3ccc(C)c(C)c3)C[C@H]2c2cccn2C)CC1,2
22,Cc1ccc(C2=C[C@@H](c3ccc(Cl)cc3)n3nc(NC(=O)c4ccccc4)nc3N2)cc1,90

row,SMILES,% Inhibition [%]
1,O=C(Nc1ccc2c(c1)CNCC2)C1CC1c1ccc(F)c(F)c1 (stereo unspecified),15
2,O=C(c1ccccc1)c1ccc(O)c(CN2CCCN(c3ccc(C(F)(F)F)cn3)CC2)c1O,80
3,Cc1ccc(NC(=O)c2c(C)nc3sc(C(=O)NCc4ccccc4)c(N)c3c2-c2cccs2)c(C)c1,11
4,Cc1ccccc1C(=O)NCc1nn(C2CCCC2)c2c1COCC2,6
5,CCc1ccc(NC(=O)[C@H](C)N2CCC(NS(=O)(=O)c3cccs3)CC2)cc1,77
6,CCN(C[C@H](C)C#N)C(=O)C(=O)Nc1ccc(F)cc1Cl,13
7,CCc1c([C@H](C)S(=O)(=O)c2ccccc2)[nH]c(=O)n1Cc1cccs1,-7
8,COc1cccc(C(=O)c2c[nH]c(C(=O)NCc3cccc(C(F)(F)F)c3)c2)c1,6
9,CC(=O)N1c2c(C)cccc2[C@@H](C)CC1(C)C,16
10,Cc1ccc(NC(=O)Nc2c(C3=CCCCC3)c(C)nn2C)cc1C,-13
11,COc1cccc(-c2cc(O)cc(CC[C@H]3CCCCN3)c2)n1,89
12,COc1ccccc1NC(=O)CC1CS(=O)(=O)CC1CC(=O)Nc1ccccc1OC (stereo unspecified),13
13,CN1C(=O)[C@H](O)N(c2cccc3ccccc23)C1=O,9
14,C[C@H](NC(c1ccccc1)c1ccccc1)c1nnc(-c2cccs2)o1,7
15,c1ccc(C2=NN(c3ccc(-c4cc(-c5ccccc5)[n+](-c5ccccc5)c(-c5ccccc5)c4)cc3)[C@H](c3ccccc3)C2)cc1,97
16,O=c1[nH]c2nc(N3CCCCC3)ncc2c(=O)n1Cc1ccco1,-14
17,Cc1cc(CN(C)c2cc(C3CC3)nc(N(C)Cc3cc(C)on3)n2)no1,-11
18,COc1ccc(N2CCN(Cc3cc(-c4ccc(Cl)cc4)no3)CC2)cc1,-19
19,O=C(NC1CCN(Cc2ccco2)CC1)c1ccco1,-2
20,Cc1cc(Br)ccc1CNC(=O)CN1CCCCC1=O,13
21,COc1cccc(N2C(=O)N[C@H](C)C2=O)c1,15
22,O=C(CCc1ccccc1)Nc1ccc(-n2nn[nH]c2=O)cc1,15

row,SMILES,% Inhibition [%]
1,CC(C)OC[C@@H](O)CN1CC(C2CCC2)C1,-19
2,Fc1cnc(OC2Cc3ccccc3C2)nc1,57
3,FC(F)(F)c1cnc(N2CCOC3(CCOCC3)CC2)s1,9
4,COCCOC(=O)c1cc(C(F)(F)F)cc(C(=O)OCCOC)n1,11
5,O=C(O)c1cc(-c2ccc3c(c2)OCCO3)nc2c(Br)cc(Br)cc12,3
6,CN(C(=O)Cn1c(=O)n(-c2cc(F)cc(F)c2)c(=O)c2sccc21)c1ccccc1,9
7,OC(CNC1CCCNc2ccccc21)c1ccc(Cl)s1 (stereo unspecified),51
8,O=C(Nc1ccc2c(c1)c1cc(Br)ccc1n2Cc1ccccc1)c1ccccc1,6
9,COC1(CNC(=O)C[C@H](O)c2ccccc2)CCC1,-2
10,Cc1noc(OCCc2ccccc2)n1,11
11,Cc1ncsc1COC(=O)c1ccnc(N(C)C)c1,10
12,COc1ccc(C(=O)c2c[nH]c(C(=O)NC[C@H]3CCCO3)c2)cc1,3
13,CC(=O)N(Cc1ccccc1)c1ccc2c(c1)nc(Cn1nc(C)cc1C)n2C,5
14,CC1CN(CC(=O)NCCC#N)C(C)CO1 (stereo unspecified),1
15,COc1c[nH]c(C(=O)NC2CCN(Cc3ccccc3)CC2)cc1=O,1
16,O=S1(=O)CCN(OCc2ccc(Cl)cc2)CC1,15
17,CC(=O)N1CC[C@H](CC(=O)N(C)Cc2ccccc2)C1,0
18,CNCc1cc(OC)c(OC)cc1Cl,11
